Among the test systems are RPMI-8226 leukemia; OVCAR-8 ovarian; OVCAR-5 ovarian; OVCAR-4 ovarian; SK-OV-3 ovarian; IGROV1 ovarian; OVCAR-3 ovarian; HS 578T breast; NCI/ADR-RES ovarian; T-47D breast.
What all share (experiment): NCI-60 one-dose screen, 48 h (100 = growth as untreated, 0 = no growth, -100 = all killed)
Holding throughout (details): 10 µM

Each structure is given as a SMILES string. Compounds without any hit were thinned out: in the full panel of roughly 83,000, 20% have a hit.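 In brief: 96-well plates, 48 h treatment, single concentration, percent growth endpoint.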 Unmarked numbers belong to inactive results. Activity calls are given as the source filed them. How the source made its calls: active means growth percent below 10; inactive means the rest.

With `C#Cc1ccc(-n2c(/C=C/c3ccc(O)cc3)nc3ncccc3c2=O)cc1`, the growth with RPMI-8226 leukemia was 46.9%; in the assay with OVCAR-8 ovarian, 75.2%; in the assay with OVCAR-5 ovarian, 97.4%; in the assay on OVCAR-4 ovarian, 61%; with SK-OV-3 ovarian, 45.5%; in the assay with IGROV1 ovarian, 62.5%. The figures for the growth in the assay with OVCAR-3 ovarian, in the assay on HS 578T breast and in the assay on NCI/ADR-RES ovarian were 4.59% (active), 64% and 55%, respectively.
On to `CCCCCCCCCCCCCCCC(=O)OC1[C@@H](OC(=O)CCCCCCCCCCCCCCC)[C@@H](C(=O)N[C@@H](CCCCN)C(=O)OC)O[C@H]1n1cnc2c(=O)[nH]c(NC(=O)C(C)C)nc21` (stereo partly specified), for which the growth with RPMI-8226 leukemia is 92.5%; in the assay with OVCAR-8 ovarian, 87%; with OVCAR-5 ovarian, 108%; in the assay with OVCAR-4 ovarian it was 120%; in the assay with SK-OV-3 ovarian, 99.4%; in the assay with IGROV1 ovarian, 91.8%. The growth in the assay on OVCAR-3 ovarian is 105%; with HS 578T breast, 107%; in the assay on NCI/ADR-RES ovarian, 102%.
For the compound `Cc1ccc(N=Nc2c(N)nc(N)[nH]c2=O)cc1C`, the growth in the assay on RPMI-8226 leukemia was 97.8%; in the assay on OVCAR-8 ovarian it was 104%; with OVCAR-5 ovarian it was 105%; in the assay with OVCAR-4 ovarian it was 105%; with SK-OV-3 ovarian, 99.2%; in the assay with IGROV1 ovarian it was 92.6%. The growth is 110% in the assay on OVCAR-3 ovarian, 108% in the assay with HS 578T breast and 103% with NCI/ADR-RES ovarian.
As for `C#Cc1ccc(-n2c(/C=C/c3ccc(Cl)c(F)c3)nc3ncccc3c2=O)cc1`, the growth in the assay on RPMI-8226 leukemia is -14.9% (active); in the assay on OVCAR-8 ovarian, -17.4% (active); in the assay with OVCAR-5 ovarian it was 24.1%; in the assay on OVCAR-4 ovarian, -88.5% (active); in the assay on SK-OV-3 ovarian, -7.71% (active); in the assay on IGROV1 ovarian it was -54.5% (active). In addition, the growth with OVCAR-3 ovarian was -79.8% (active); in the assay with HS 578T breast, 13.8%; in the assay on NCI/ADR-RES ovarian it was 1.19% (active); in the assay on T-47D breast it was -39% (active).
In the case of `COc1cc(/C=C/C(=O)c2ccc(Cl)cc2)ccc1OS(=O)(=O)c1ccc(C)cc1`, the growth was -16.7% (active) in the assay with RPMI-8226 leukemia; 83.8% with OVCAR-8 ovarian; 111% with OVCAR-5 ovarian; 92.5% in the assay on OVCAR-4 ovarian; 96.8% in the assay on SK-OV-3 ovarian; 97.9% with IGROV1 ovarian. Besides, the growth with OVCAR-3 ovarian was 80.7%; in the assay with HS 578T breast, 129%; in the assay with NCI/ADR-RES ovarian, 81.4%.
Regarding `COc1cc(-c2cc(/C=C/C(=O)c3ccc(N)cc3)[nH]n2)cc(OC)c1OC`, the growth in the assay on RPMI-8226 leukemia was -26.5% (active); in the assay with OVCAR-8 ovarian it was -53.4% (active); in the assay on OVCAR-5 ovarian, -15% (active); in the assay on OVCAR-4 ovarian it was 26.8%; with SK-OV-3 ovarian it was 27.2%; in the assay on IGROV1 ovarian it was 18.1%. Moreover, the values for the growth with OVCAR-3 ovarian, in the assay on HS 578T breast and in the assay on NCI/ADR-RES ovarian were -45.9% (active), 19.2% and 64.7%, respectively.
In the case of `CC(=O)O[C@]1(C)CC[C@H]2[C@H](CNCCc3ccc(Cl)cc3)C(=O)O[C@@H]2C2=C(C)C(=O)C[C@H]21`, the growth with RPMI-8226 leukemia is 64.7%; in the assay on OVCAR-8 ovarian, 93.1%; in the assay with OVCAR-5 ovarian, 100%; with OVCAR-4 ovarian, 87.4%; in the assay on SK-OV-3 ovarian it was 101%; with IGROV1 ovarian, 97.5%. The growth is 99.2% in the assay with OVCAR-3 ovarian, 150% with HS 578T breast and 109% with NCI/ADR-RES ovarian.
In the case of `COc1ccccc1CNCCCN1C(=O)c2ccc3c4c(ccc(c24)C1=O)C(=O)N(CCCN)C3=O`, the growth in the assay with RPMI-8226 leukemia was -13.6% (active); in the assay on OVCAR-8 ovarian, -24.2% (active); in the assay with OVCAR-5 ovarian it was -29.7% (active); in the assay with OVCAR-4 ovarian it was -67.1% (active); in the assay with SK-OV-3 ovarian it was 27.3%; in the assay with IGROV1 ovarian, -52.7% (active). The growth was -27.8% (active) in the assay on OVCAR-3 ovarian, -13% (active) in the assay with HS 578T breast, 59.4% with NCI/ADR-RES ovarian and -42.6% (active) in the assay on T-47D breast.
As for `COc1cc(NC(=O)CCSc2nc3ccc(Cl)cc3c(=O)n2Cc2ccccc2)cc(OC)c1OC`, the growth was 42.5% in the assay on RPMI-8226 leukemia; 73.9% with OVCAR-8 ovarian; 88.8% in the assay on OVCAR-5 ovarian; 61.5% in the assay with OVCAR-4 ovarian; 82% in the assay with SK-OV-3 ovarian; 101% in the assay with IGROV1 ovarian. Moreover, the growth with OVCAR-3 ovarian was 93.4%; with HS 578T breast, 40.3%; in the assay on NCI/ADR-RES ovarian it was 84.3%; in the assay with T-47D breast, 64.2%.
With `N#CCCN1C/C(=C/c2ccccc2)C(=O)/C(=C/c2ccccc2)C1`, the growth was -14.4% (active) in the assay with RPMI-8226 leukemia; 0.855% (active) in the assay on OVCAR-8 ovarian; 84.4% in the assay with OVCAR-5 ovarian; 40.5% with OVCAR-4 ovarian; 67.8% in the assay on SK-OV-3 ovarian; 55.8% in the assay on IGROV1 ovarian. In addition, the growth with OVCAR-3 ovarian was 16%; in the assay with HS 578T breast, -9.54% (active); in the assay with NCI/ADR-RES ovarian, 1.6% (active).
`COc1ccc2c(c1)O/C(=C\c1ncc([N+](=O)[O-])n1C)C2=O`: the growth with RPMI-8226 leukemia was -1.22% (active); in the assay with OVCAR-8 ovarian it was -20.8% (active); in the assay on OVCAR-5 ovarian, -14.7% (active); in the assay on OVCAR-4 ovarian, -11.6% (active); in the assay on SK-OV-3 ovarian, -15.9% (active); with IGROV1 ovarian it was -25% (active). Also, the growth is -24.8% (active) in the assay on OVCAR-3 ovarian, -21.1% (active) with HS 578T breast and 1.07% (active) with NCI/ADR-RES ovarian.
For `COc1cccc(C(=O)Nc2ccc(CN3CCc4nc5cc(OC)c(OC)cc5cc43)cc2)c1`, the growth in the assay on RPMI-8226 leukemia was 40%; in the assay on OVCAR-8 ovarian, 46.8%; in the assay with OVCAR-5 ovarian it was 64.8%; in the assay on OVCAR-4 ovarian, 57.1%; in the assay with SK-OV-3 ovarian, 74.2%; in the assay with IGROV1 ovarian it was 31.8%. In addition, the growth in the assay on OVCAR-3 ovarian is 53.1%; with HS 578T breast it was 61.2%; in the assay on NCI/ADR-RES ovarian, 47.1%; in the assay on T-47D breast, 32.4%.
As to `CCOCC(=O)C(C#N)c1ccc(Cl)c(Cl)c1` (stereo unspecified), the growth was 88.9% with RPMI-8226 leukemia; 101% with OVCAR-8 ovarian; 96.6% in the assay on OVCAR-5 ovarian; 91.3% with OVCAR-4 ovarian; 100% with SK-OV-3 ovarian; 101% in the assay with IGROV1 ovarian. Also, the growth in the assay on OVCAR-3 ovarian is 110%; in the assay with HS 578T breast, 100%; in the assay on NCI/ADR-RES ovarian, 115%.

These data come from PubChem BioAssay (NCI).
